Test results published in PubChem BioAssay AID1240 (Sanford-Burnham Center for Chemical Genomics, 2008).
Out of some 50,000 compounds screened, about 800 (1.6%) showed an effect of 50% or more. The sample as a whole holds a higher share of strong results than the screen did.

What follows are compounds tested against Bcl-2-like protein 10 (Homo sapiens) (UniProt Q9HD36) (assay: TR3 peptide-Bcl-B binding displacers, biochemical primary FP assay, phenotype converters (AID 1240;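 further: 0% = Bcl-B with tracer peptide and DMSO and 100% = tracer peptide lacking Bcl-B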)). Conditions: GST-Bcl-B / FITC-TR3 peptide fluorescence polarization; stronger effect = higher value; compound at 3.75 mg/L.
Bcl-2-like protein 10 (Homo sapiens), sequence (Q9HD36 whole entry, looked up): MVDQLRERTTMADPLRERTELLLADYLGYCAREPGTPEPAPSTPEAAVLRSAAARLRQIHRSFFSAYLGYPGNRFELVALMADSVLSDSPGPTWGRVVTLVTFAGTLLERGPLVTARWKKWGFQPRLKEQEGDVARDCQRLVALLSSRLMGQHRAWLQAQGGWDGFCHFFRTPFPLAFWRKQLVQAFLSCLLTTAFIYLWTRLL

Row | SMILES | displacement [%]
1 | COc1ccc(C=C2C(=O)N(c3ccccc3)C(=S)N(c3ccccc3)C2=O)c(OC)c1 | 10.9
2 | Cc1nc2cc(-c3ccco3)[nH]n2c(=O)c1C | 17
3 | Cc1ccc(-c2nc3cc(Cl)ccc3o2)cc1NC(=O)/C=C/c1cccc([N+](=O)[O-])c1 | -18.8
4 | O=C(CCCN1C(=O)c2ccccc2C1=O)Nc1cccnc1 | 20.6
5 | COc1ccc(C2=C/C(=C/c3ccc(OC)c(OC)c3)C(=O)O2)cc1 | 154
6 | O=C1NC(=O)N(c2ccccc2Cl)C(=O)/C1=C\C=C\c1ccco1 | 15.6
7 | CC1=C/C(=N/OS(=O)(=O)c2ccccc2)C=CC1=O | 28.6
8 | COc1ccc(CC(=O)Nc2ccc(Cl)c(C(F)(F)F)c2)cc1OC | 6.1
9 | FC(F)(F)c1cc(/C=C/c2ccccc2)no1 | 7.7
10 | COc1ccc2nc(Nc3nc(C)cc(-c4ccccc4)n3)nc(C)c2c1 | -14.2
11 | Cc1ccc(N2C(=O)/C(=C/c3cc(C)n(C)c3C)C(=O)NC2=S)cc1 | 97
12 | CSC(=O)NC1(Cc2ccc(O)cc2)CCCCC1 | -4.1
13 | COc1ccc(Cl)cc1C(=O)Nc1ccc(C)cc1C | 10.1
14 | COC(=O)C1=C(C)N(c2ccc(C)cc2)C(=O)/C1=C\c1ccc2c(c1)OCO2 | 107
15 | C=CCn1c(C)c(/C=C(/C#N)C(=O)Nc2ccc(OC)cc2)c2ccccc21 | -6.6
16 | NC(=O)c1ccc(NC(=O)CCN2C(=O)c3ccccc3C2=O)cc1 | 26.7
17 | O=C1OC(c2ccccc2Br)=N/C1=C\c1cccnc1 | 4.7
18 | CCN1C(=O)/C(=C\c2ccc(C)cc2)C(C(=O)OC)=C1C | 86.2
19 | O=C1/C(=C/c2ccc(Cl)cc2Cl)SC(=S)N1C1CCS(=O)(=O)C1 (stereo not drawn) | 7.1
20 | CN1C(=O)NC(=O)/C(=C/c2ccc(-c3cccc(Cl)c3Cl)o2)C1=O | 74.5
21 | CCOC(=O)NC12CC3CC(C1)CC(C(F)(F)F)(C3)C2 | 3.2
22 | COc1cc([N+](=O)[O-])ccc1-c1ccc(/C=C2\C(=O)NC(=S)N(c3ccc(Cl)cc3)C2=O)o1 | 16.2
23 | CC(=O)c1cccc(NC(=O)c2ccc(-c3ccc(Cl)cc3Cl)o2)c1 | -4.6
24 | CCOc1ccc(/C=C2/C(=O)NC(=O)N(c3ccc(C)cc3)C2=O)cc1 | -9.7
25 | COc1ccccc1NC1=C(Cl)C(=O)N(c2ccc(C)cc2C)C1=O | 8.3

Row | SMILES | displacement [%]
26 | COc1ccc(-c2cc(C(=O)Nc3ccccc3OC)c3ccccc3n2)cc1 | 14.2
27 | CCC(C)NC(=O)CN(c1ccccc1)S(=O)(=O)c1ccccc1[N+](=O)[O-] (stereo not drawn) | -8
28 | Cc1ccc(-n2nc3cc(C)c(NC(=O)c4ccccc4)cc3n2)cc1 | -4.4
29 | COc1ccc(CSCC(=O)O)cc1C(=O)O | -8.5
30 | NS(=O)(=O)c1cccc(NC(=O)c2cc(I)ccc2Cl)c1 | -1.9
31 | O=C(CCN1C(=O)/C(=C/c2cccs2)SC1=S)Nc1ccc(F)cc1 | 10.6
32 | COc1ccc(S(=O)(=O)N(CC(=O)N2CCN(c3ccccc3)CC2)c2ccc(C)cc2)cc1OC | 6.1
33 | O=C(Nc1ccc(S(=O)(=O)N2CCc3ccccc32)cc1)c1ccc(-c2ccccc2)cc1 | 89.5
34 | CCO/C=N/C1=C(C#N)C(c2ccccc2)C2=C(CC(C)(C)CC2=O)O1 (stereo not drawn) | 4.5
35 | Nc1c(C(=O)c2ccc(Br)cc2)sc2nc(C(F)(F)F)c(C(=O)c3cccs3)cc12 | 51.1
36 | CCOC(=O)C1=C(C)N=c2s/c(=C\c3cccc(OC)c3O)c(=O)n2C1c1ccccc1 (stereo not drawn) | -0.2
37 | CSc1nnc2c(n1)OC(C(=O)c1ccccc1)Nc1ccccc1-2 (stereo not drawn) | 13.5
38 | C#CCn1cc(/C=C2\C(=O)NC(=O)N(c3ccc(Cl)cc3)C2=O)c2ccccc21 | 37.5
39 | COC(=O)c1ccc(C(=O)OC)c(NC(=O)Cc2ccccc2[N+](=O)[O-])c1 | 14.7
40 | O=C(/C=C/c1ccc([N+](=O)[O-])cc1)C1C(=O)c2ccccc2C1=O | -6.3
41 | CCOC(=O)c1c[nH]c2cc(C(=O)OC)ccc2c1=O | -19.8
42 | Cc1cc(NC(=O)c2ccc(Cl)cc2Cl)ccc1NC(=O)c1ccccc1 | -2.3
43 | COc1ccc(CCN=CC2=C(O)CC(c3ccccc3)CC2=O)cc1OC (stereo not drawn) | 1.2
44 | COc1cc(OC)c([N+](=O)[O-])cc1/C=C1\C=C(c2ccc(Br)cc2)OC1=O | 49.1
45 | O=C(O)CCC(=O)Nc1ccc(F)cc1 | -7.3
46 | COc1ccc([N+](=O)[O-])cc1-c1ccc(/C=C(/C#N)C(=O)Nc2cccc(Br)c2)o1 | 7.6
47 | CCOc1cc(/C=C2\C(=O)NC(=O)N(c3cc(C)cc(C)c3)C2=O)cc(Cl)c1O | 11.4
48 | CN(C)c1ccc(-c2nc3cc(NC(=O)c4ccccc4Br)ccc3o2)cc1 | 1.6
49 | CCOc1cc(/C=C2\SC(=S)NC2=O)ccc1OC(C)=O | 12
50 | Cc1cccc(NC(=O)c2ccc(-c3ccc(C)c(Cl)c3)o2)c1 | 69.8

Row | SMILES | displacement [%]
51 | COc1ccc(-n2nc3ccc(NC(=O)COc4ccccc4Cl)cc3n2)cc1 | 19.9
52 | O=C1/C(=C\Nc2cc(Cl)ccc2O)CCc2ccccc21 | 85.9
53 | CCOC(=O)c1c(NC(=O)c2ccc(C(=O)c3ccccc3)cc2)sc2c1CCC2 | 10.7
54 | Cc1ccsc1/C=C1\SC(=S)N(C(C)c2ccccc2)C1=O (stereo not drawn) | -6.6
55 | O=C1CS/C(=N/N=C/c2c3ccccc3cc3ccccc23)N1 | -1.8
56 | Cc1cc(C=C2C(=O)NC(=O)NC2=O)c(C)n1-c1ccc(N2CCOCC2)cc1 | 126
57 | COc1cc(C)nc(Nc2nc(C)c3cc(C)ccc3n2)n1 | 107
58 | Cc1ccc(C(=O)/C=C/c2ccc(-c3ccc(Cl)cc3)o2)cc1 | 17.9
59 | NC(=O)c1ccccc1NC(=O)c1ccc(I)cc1 | 7.7
60 | O=C1c2ccccc2C(=O)c2c1cc(NC1CCCCC1)c1nsnc21 | 15.8
61 | O=C(Nc1ccccc1Cl)c1ccc2ccccc2n1 | 1
62 | N#C/C(=C\c1ccc(F)cc1)c1nn(CCO)c(N)c1C#N | -45.5
63 | O=c1/c(=C\c2ccc(OS(=O)(=O)c3cccc([N+](=O)[O-])c3)cc2)sc2nc3ccccc3n12 | -6.5
64 | COc1ccc(/C=C2/SC(=O)N(c3ccccc3)C2=O)c(OC)c1 | 5.9
65 | O=C1OC(Nc2ncccn2)(c2ccccc2)c2ccccc21 (stereo not drawn) | -7.3
66 | C=CCOc1ccc(/C=c2/sc3n(c2=O)C(c2ccc(OC)c(OC)c2)C(C(=O)OC)=C(C)N=3)cc1 (stereo not drawn) | 106
67 | COC(=O)c1ccc(NC(=O)CC(c2ccccc2)c2ccccc2)cc1 | -0.2
68 | Cc1ccc(N2C(=O)c3ccc(C(=O)O)cc3C2=O)c(C)c1 | 1.6
69 | CCOC(=O)c1ccc(-c2ccc(/C=C3/C(=O)NC(=O)N(c4ccc(OC)cc4)C3=O)o2)cc1 | 86.2
70 | COc1ccccc1C/C(N)=N/OC(=O)COc1ccc2ccccc2c1 | 5.6
71 | CCOC(=O)C1=C(O)/C(=C/c2ccc(O)cc2)SC1=Nc1ccc([N+](=O)[O-])cc1 | -9.8
72 | COc1ccc(-c2occ(C(=O)O)c2C(=O)O)cc1 | 0.2
73 | CN(C)N1C(=O)c2ccc3c4c(ccc(c24)C1=O)CC3 | 6.4
74 | Brc1ccc(CN2CCN(C3CCN(Cc4ccccc4)CC3)CC2)cc1 | -15.5
75 | Cc1n[nH]c(C)c1Sc1ccccc1N=Cc1cc([N+](=O)[O-])ccc1O | 3.6

Row | SMILES | displacement [%]
76 | COc1ccc(OC)c(CN2CCN(S(C)(=O)=O)CC2)c1 | -14
77 | O=C(Nc1nc(-c2ccc([N+](=O)[O-])cc2)cs1)c1ccccc1F | 113
78 | O=c1c2ccccc2nc(/C=C/c2c[nH]c3ccccc23)n1-c1cccc([N+](=O)[O-])c1 | -2.2
79 | COc1cc(C=O)ccc1Oc1ccc([N+](=O)[O-])cc1 | 5
80 | C=CCSc1nc(C)c2cc(OCC)ccc2n1 | 7.4
81 | CCCOc1ccc(Br)cc1/C=C(/C#N)c1nc2ccc(C)cc2[nH]1 | 69.3
82 | COc1cc(/C=C2\SC(NC(C)=O)=NC2=O)cc(Br)c1OC | 11.8
83 | COc1cccc(OC)c1C(=O)Nc1ccc(C(=O)Oc2ccccc2)c(O)c1 | -9.1
84 | Cc1cccc(OCC(=O)NC(C)c2ccccc2)c1 (stereo not drawn) | -5.2
85 | COc1cc(/C=c2\sc3nc4ccccc4n3c2=O)cc(I)c1OCC(=O)O | -4.2
86 | O=C1/C(=C/c2cn(-c3ccccc3)nc2-c2cccs2)SC(=S)N1Cc1ccccc1 | 115
87 | CCCOc1cccc(C(=O)Nc2ccc3c4c(cccc24)CC3)c1 | 88.7
88 | O=C(O)CCCCCN1C(=O)C(O)=C(C(=O)/C=C/c2ccccc2)C1c1ccccc1F (stereo not drawn) | 1.5
89 | Cc1ccc(/C=C(/C#N)c2nc3ccc(C)cc3[nH]2)cc1 | 4.5
90 | CC(=O)c1cccc(NC(=O)CC2S/C(=N\N=C\c3cccs3)NC2=O)c1 (stereo not drawn) | -3.9
91 | CCOC(=O)C1=C(O)/C(=C/c2ccc(Br)cc2)SC1=Nc1ccc([N+](=O)[O-])cc1 | 15
92 | COc1cc(NC(=O)c2cc(-c3cccs3)nc3ccccc23)c(OC)cc1Cl | 55.2
93 | O=C(CCCN1C(=O)/C(=C\c2cccs2)SC1=S)Nc1nc2ccccc2s1 | 12.7
94 | O=C1NC(=S)S/C1=C\c1ccc(Oc2ccc([N+](=O)[O-])cn2)cc1 | 61.8
95 | O=c1oc2cc(O)ccc2cc1-c1csc(-c2ccc(-c3ccccc3)cc2)n1 | 116
96 | CC(=O)Oc1ccc(-c2cccc(C(=O)NC(CO)C(O)c3ccc([N+](=O)[O-])cc3)c2)cc1 (stereo not drawn) | 10.4
97 | Cc1[nH]c2ccccc2c1/C=N/NC(=O)c1cccc([N+](=O)[O-])c1 | 0.7
98 | Cc1cccc(N2C(=O)/C(=C/c3cc(C)n(C)c3C)C(=O)NC2=S)c1C | 111
